Results from PubChem BioAssay (NCATS).
Results filed as inconclusive are left out. Calls of active or inactive are those of the source. Calls follow the shape of the dose curve; as a rule, active = well fitted inhibition curve with a large enough effect; inconclusive = small, poorly fitted or top-dose-only effect; inactive = flat fitted curve, though single readings scatter. Peptide text beside a SMILES is read from it.

Key:
[1] = qHTS profiling for inhibitors of Plasmodium falciparum proliferation (AID 504749);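 as to activity, negative = inhibition: 0% = DMSO vehicle and full inhibition = artemisinin control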; as to all read-outs here: nearly all actives have a fitted effect of over 60% in size; details: P. falciparum in erythrocytes, SYBR Green DNA, 72 h; for activity, negative = inhibition: at 28.7 µM (top of the series)
Outline: (§1)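 Parasite proliferation within erythrocytes, 72 h exposure. Endpoint: SYBR Green I fluorescence after overnight lysis at room temperature. Controls: 0.29 uM artemisinin, DMSO.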

[2] = test system: 3D7; assay: as above; details: P. falciparum in erythrocytes, SYBR Green DNA, 72 h; series mostly up to 28.7 µM
Outline: as §1

[3] = test system: 7G8; assay: as above; details: P. falciparum in erythrocytes, SYBR Green DNA, 72 h; series mostly up to 28.7 µM
Outline: as §1

[4] = test system: AA1029; assay: as above; details: P. falciparum in erythrocytes, SYBR Green DNA, 72 h; series mostly up to 28.7 µM
Outline: as §1

[5] = test system: AS120; assay: as above; details: P. falciparum in erythrocytes, SYBR Green DNA, 72 h; series mostly up to 28.7 µM
Outline: as §1

[6] = test system: ATS189; assay: as above; details: P. falciparum in erythrocytes, SYBR Green DNA, 72 h; series mostly up to 28.7 µM
Outline: as §1

[7] = test system: ATS95; assay: as above; details: P. falciparum in erythrocytes, SYBR Green DNA, 72 h; series mostly up to 28.7 µM
Outline: as §1

[8] = test system: C2A; assay: as above; details: P. falciparum in erythrocytes, SYBR Green DNA, 72 h; series mostly up to 28.7 µM
Outline: as §1

[9] = test system: CP185; assay: as above; details: P. falciparum in erythrocytes, SYBR Green DNA, 72 h; series mostly up to 28.7 µM
Outline: as §1

[10] = test system: CP191; assay: as above; details: P. falciparum in erythrocytes, SYBR Green DNA, 72 h; series mostly up to 28.7 µM
Outline: as §1

[11] = test system: CP192; assay: as above; details: P. falciparum in erythrocytes, SYBR Green DNA, 72 h; series mostly up to 28.7 µM
Outline: as §1

[12] = test system: CP194; assay: as above; details: P. falciparum in erythrocytes, SYBR Green DNA, 72 h; series mostly up to 28.7 µM
Outline: as §1

[13] = test system: CP201; assay: as above; details: P. falciparum in erythrocytes, SYBR Green DNA, 72 h; series mostly up to 28.7 µM
Outline: as §1

[14] = test system: CP203; assay: as above; details: P. falciparum in erythrocytes, SYBR Green DNA, 72 h; series mostly up to 28.7 µM
Outline: as §1

[15] = test system: CP211; assay: as above; details: P. falciparum in erythrocytes, SYBR Green DNA, 72 h; series mostly up to 28.7 µM
Outline: as §1

[16] = test system: CP215; assay: as above; details: P. falciparum in erythrocytes, SYBR Green DNA, 72 h; series mostly up to 28.7 µM
Outline: as §1

[17] = test system: CP217; assay: as above; details: P. falciparum in erythrocytes, SYBR Green DNA, 72 h; series mostly up to 28.7 µM
Outline: as §1

[18] = test system: CP237; assay: as above; details: P. falciparum in erythrocytes, SYBR Green DNA, 72 h; series mostly up to 28.7 µM
Outline: as §1

[19] = test system: CP238; assay: as above; details: P. falciparum in erythrocytes, SYBR Green DNA, 72 h; series mostly up to 28.7 µM
Outline: as §1
Potency is read from the fitted curve at half-maximal effect.

CC1=C(/C=C/C(C)=C/C=C/C(C)=C/C=C/C=C(C)/C=C/C=C(C)/C=C/C2=C(C)C(=O)CCC2(C)C)C(C)(C)CCC1=O
inactive: activity, negative = inhibition ([1]; parasite line A) -4.18% | activity, negative = inhibition ([1]; parasite line B) 4.39% | Potency [2] | Potency [3] | Potency [4] | Potency [5] | Potency [6] | Potency [7] | Potency [8] | Potency [9] | Potency [10] | Potency [11] | Potency [12] | Potency [13] | Potency [14] | Potency [15] | Potency [16] | Potency [17] | Potency [18] | Potency [19]

COC(=O)C1=C(C#N)NC(C)=C(C(=O)OC(C)C)C1c1cccc([N+](=O)[O-])c1 (stereo unspecified)
active: Potency ([1]; parasite line A) 8.91 µM | Potency ([1]; parasite line B) 11.2 µM | Potency [2] 8.91 µM | Potency [3] 10 µM | Potency [4] 11.2 µM | Potency [5] 8.91 µM | Potency [6] 11.2 µM | Potency [7] 11.2 µM | Potency [8] 11.2 µM | Potency [9] 7.94 µM | Potency [10] 11.2 µM | Potency [12] 12 µM | Potency [14] 7.57 µM | Potency [15] 9.53 µM | Potency [17] 11.2 µM | Potency [19] 10 µM

O=C(O)CCC(=O)C(=O)O
inactive: activity, negative = inhibition ([1]; parasite line A) 2.78% | activity, negative = inhibition ([1]; parasite line B) 9.14% | Potency [2] | Potency [3] | Potency [4] | Potency [5] | Potency [6] | Potency [7] | Potency [8] | Potency [9] | Potency [10] | Potency [11] | Potency [12] | Potency [13] | Potency [14] | Potency [15] | Potency [16] | Potency [17] | Potency [18] | Potency [19]

CO[C@H]1C[C@@H]2CC[C@@H](C)[C@@](O)(O2)C(=O)C(=O)N2CCCC[C@H]2C(=O)O[C@H]([C@H](C)C[C@@H]2CC[C@@H](OCCO)[C@H](OC)C2)CC(=O)[C@H](C)/C=C(\C)[C@@H](O)[C@@H](OC)C(=O)[C@H](C)C[C@H](C)/C=C/C=C/C=C/1C
active: Potency ([1]; parasite line A) 2.24 µM | Potency ([1]; parasite line B) 1.12 µM | Potency [2] 1.78 µM | Potency [3] 1.12 µM | Potency [4] 1.41 µM | Potency [5] 1.12 µM | Potency [6] 1.26 µM | Potency [7] 2 µM | Potency [8] 3.16 µM | Potency [9] 3.16 µM | Potency [10] 1.12 µM | Potency [11] 4.78 µM | Potency [12] 1.69 µM | Potency [13] 6.01 µM | Potency [14] 1.9 µM | Potency [15] 4.26 µM | Potency [16] 1.69 µM | Potency [17] 1 µM | Potency [18] 2 µM | Potency [19] 2.82 µM

CC(=O)N[C@@H](CC(=O)O)C(=O)N[C@@H](CCC(=O)O)C(=O)O (Ac-Asp-Glu-OH)
inactive: activity, negative = inhibition ([1]; parasite line A) 24.6% | activity, negative = inhibition ([1]; parasite line B) 14.8% | Potency [2] | Potency [3] | Potency [4] | Potency [5] | Potency [6] | Potency [7] | Potency [8] | Potency [9] | Potency [10] | Potency [11] | Potency [12] | Potency [13] | Potency [14] | Potency [15] | Potency [16] | Potency [17] | Potency [18] | Potency [19]

Nc1c(Br)cc(Br)cc1CNC1CCC(O)CC1 (stereo unspecified)
inactive: activity, negative = inhibition ([1]; parasite line A) 8.81% | activity, negative = inhibition ([1]; parasite line B) -8.99% | Potency [2] | Potency [3] | Potency [4] | Potency [5] | Potency [6] | Potency [7] | Potency [8] | Potency [9] | Potency [10] | Potency [11] | Potency [12] | Potency [13] | Potency [15] | Potency [16] | Potency [17] | Potency [19]

CO[C@H](C(=O)[C@@H](O)[C@@H](C)O)C1Cc2cc3cc(O[C@H]4C[C@@H](O[C@H]5C[C@@H](O)[C@H](O)[C@@H](C)O5)[C@@H](O)[C@@H](C)O4)c(C)c(O)c3c(O)c2C(=O)[C@H]1O[C@H]1C[C@@H](O[C@H]2C[C@@H](O[C@H]3C[C@](C)(O)[C@H](O)[C@@H](C)O3)[C@H](O)[C@@H](C)O2)[C@H](O)[C@@H](C)O1 (stereo partly specified)
active: Potency ([1]; parasite line A) 0.112 µM | Potency ([1]; parasite line B) 0.251 µM | Potency [2] 0.112 µM | Potency [3] 0.0447 µM | Potency [4] 0.112 µM | Potency [5] 0.141 µM | Potency [6] 0.158 µM | Potency [7] 0.126 µM | Potency [8] 0.224 µM | Potency [9] 0.199 µM | Potency [10] 0.178 µM | Potency [11] 2.13 µM | Potency [12] 2.69 µM | Potency [13] 2.13 µM | Potency [14] 2.69 µM | Potency [15] 2.13 µM | Potency [16] 1.69 µM | Potency [17] 0.224 µM | Potency [18] 0.112 µM | Potency [19] 0.178 µM

IC(I)I
inactive: activity, negative = inhibition ([1]; parasite line A) 0.888% | activity, negative = inhibition ([1]; parasite line B) 2.57% | Potency [2] | Potency [3] | Potency [4] | Potency [5] | Potency [6] | Potency [7] | Potency [8] | Potency [9] | Potency [10] | Potency [12] | Potency [13] | Potency [14] | Potency [15] | Potency [17] | Potency [18] | Potency [19]

CCCCCCCCCCCCCC[n+]1ccc(C)cc1
active: Potency ([1]; parasite line A) 2.51 µM | Potency ([1]; parasite line B) 5.62 µM | Potency [2] 2.51 µM | Potency [3] 1.12 µM | Potency [4] 3.98 µM | Potency [5] 3.55 µM | Potency [6] 5.62 µM | Potency [7] 2.82 µM | Potency [8] 3.16 µM | Potency [9] 5.01 µM | Potency [10] 2.82 µM | Potency [11] 4.78 µM | Potency [12] 4.26 µM | Potency [13] 4.78 µM | Potency [14] 3.79 µM | Potency [15] 3.38 µM | Potency [16] 4.26 µM | Potency [17] 3.98 µM | Potency [18] 3.55 µM | Potency [19] 4.47 µM

CCCCC(C)(O)C/C=C/[C@H]1[C@H](O)CC(=O)[C@@H]1CCCCCCC(=O)OC (stereo partly specified)
inactive: activity, negative = inhibition ([1]; parasite line A) 0.758% | activity, negative = inhibition ([1]; parasite line B) 3.16% | Potency [2] | Potency [3] | Potency [4] | Potency [5] | Potency [6] | Potency [7] | Potency [8] | Potency [9] | Potency [10] | Potency [11] | Potency [12] | Potency [13] | Potency [14] | Potency [15] | Potency [17] | Potency [18] | Potency [19]
